# Screening data from PubChem.
# ssDAF-12 act: S. stercoralis DAF-12 nuclear receptor activators, primary screen, cell-based, luminescence, HEK293, GRIP1 co-expression, lit1-tk-luc; actives 1% (n = 370,000); HEK293 ssDAF-12/GRIP1 lit1-tk-luc reporter; % of 3 µM dafachronic acid response; AID 652126, 2013; Nuclear hormone receptor DAF-12 (Strongyloides stercoralis); activation, % at 6.8 µM;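 active = activation above the mean over all tested compounds plus 3 SD, cut at about 0.9% in these data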;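 note: 0% = DMSO-only wells and 100% = 3 µM delta7-dafachronic acid wells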
# DAX1 inh-1: DAX1 (NR0B1) inhibitors on StAR promoter, primary screen, cell-based, luminescence, SF-1 (NR5A1), full-length DAX-1; actives 1.1% (n = 370,000); inhibition, % at 6.8 µM; HEK293T StAR-luciferase reporter, SF-1/DAX-1 repression relief;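 active = inhibition above the mean over all tested compounds plus 3 SD, cut at about 3.6% in these data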;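 note: 0% = DAX-1 cells with DMSO and 100% = cells lacking DAX-1 with DMSO; higher inhibition means more luminescence from relief of DAX-1 repression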
# hcDAF12 agonist: H. contortus DAF-12 nuclear receptor activators, primary screen, cell-based, luminescence, HEK293, lit1-tk-luc reporter | HEK293 hcDAF-12 lit1-tk-luc reporter; 0% DMSO, 100% Δ7-dafachronic acid | activation, % at 6.8 µM | actives 1.4% (n = 370,000);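 active = activation above the mean of all tested compounds plus 3 SD, cut at about 5.5% in these data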;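 note: 100% = response to 3 µM Δ7-dafachronic acid high control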
# hgDAF12 agonist: H. glycines DAF-12 receptor agonists, primary screen, cell-based, luminescence, HEK293, GAL4 fusion, UAS-luciferase; HEK293 GAL4-hgDAF12 UAS-luciferase reporter, agonist luminescence; normalized to butyrate control; Nuclear hormone receptor DAF-12 (Heterodera glycines), GAL4 fusion; AID 687014, 2013; actives 1.8% (n = 370,000); activation, % at 6.8 µM;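 active = activation above a cutoff set at the mean of all screened compounds plus 3 SD, cut at about 10% in these data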;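 note: 0% = DMSO wells and 100% = sodium butyrate wells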
# DAX1 inh-2: DAX1 (NR0B1) inhibitors, primary screen, cell-based, HEK293, Gal4-DAX1, luciferase luminescence; HEK293 Gal4-DAX1 luciferase reporter; actives 0.99% (n = 340,000); inhibition, % at 6.75 µM; Nuclear receptor subfamily 0 group B member 1 (Homo sapiens), P51843; AID 504766, 2011;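 active = inhibition above the mean over all tested compounds plus 3 SD, cut at about 4.2% in these data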;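 note: 0% = DAX1-transfected cells with DMSO and 100% = empty-vector control cells with DMSO; inhibition shows as a rise in luminescence from relieved DAX1 repression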
# Target sequence (P51843 207-470 limits assumed): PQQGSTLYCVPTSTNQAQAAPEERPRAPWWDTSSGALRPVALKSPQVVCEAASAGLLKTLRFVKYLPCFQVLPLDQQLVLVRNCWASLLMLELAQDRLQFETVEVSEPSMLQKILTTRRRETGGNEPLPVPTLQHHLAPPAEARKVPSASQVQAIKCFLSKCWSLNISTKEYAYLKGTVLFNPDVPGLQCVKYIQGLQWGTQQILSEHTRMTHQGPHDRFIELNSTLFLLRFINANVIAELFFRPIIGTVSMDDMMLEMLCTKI
# * hit, by the source's call; . = not tested or not shown. Rows were chosen to be rich in hits. Some 4.1% of all compounds tested hit in one or more screens of this group.
SMILES,ssDAF-12 act,DAX1 inh-1,hcDAF12 agonist,hgDAF12 agonist,DAX1 inh-2
COc1cc(C(C)=O)ccc1OCC(O)CN(CCO)Cc1ccccc1 (configuration not stated),-1,1,0,-1,7.2*
Cc1noc(C)c1COc1ccc(C(=O)Nc2ncccc2O)cc1,-1,3,-1,11*,0
O=C(NCCN1CCOCC1)c1cc(-c2ccc(Br)cc2)on1,-1,0,0,0,1
Cn1c(CO)cnc1S(=O)(=O)Cc1c(Cl)cccc1Cl,-1,0,-1,0,1
Cn1nc(N)c2ncc(-c3ccc(Cl)cc3)nc21,-1,1,1,11*,4
COC(=O)C[C@H]1CC[C@H]2[C@H](COc3ccc(NS(=O)(=O)c4cccc(F)c4)cc3C(=O)N2C)O1,0,-1,0,4,.
Cc1cc(OCc2cc(C(=O)N(C)C(C)c3ccccn3)no2)cc(C)c1Cl (configuration not stated),0,1,3,12*,1
CSc1nnc(-c2ccccc2SC)o1,-2,1,-2,-1,0
Cc1cccc(NC(=S)NNC(=O)c2csc3c2CCCC3)c1,0,1,2,11*,0
CC(=O)Nc1sc2c(c1-c1nc3ccccc3s1)CCN(C(C)C)C2,.,.,.,.,1
Nc1c(C(=O)c2ccc(Cl)cc2)oc2ccccc12,1.8*,1,5,12*,0
Cc1ccc(NC(=O)N(C)c2ccccc2)cc1,0,0,0,1,3
Cc1cc(C(=O)NCC2CCCO2)sc1C (configuration not stated),-1,3,-1,2,0
CC(=O)Nc1ccc2c(c1)OCO2,-1,0,-1,-4,-1
CCCCN1C(=O)/C(=C2\SC(N3CCCCC3)=NC2=O)c2ccccc21,-2,2,3,7,4.3*
O=C(N/N=C/c1ccc([N+](=O)[O-])cc1)c1cc2ccccc2o1,-2,0,0,3,2
Cc1nc(/C=C/c2ccccc2)[nH]c(=O)c1-c1ccccc1,0,2,5,12*,3
Cc1cc(NC(=O)c2cccs2)ncc1NC(=O)C(C)(C)C,1.1*,3,3,10,2
O=C(NCCc1ccccc1)OCc1cn(Cc2ccccc2F)nn1,1,0,-1,-1,.
COc1ccc(CNc2ccc([N+](=O)[O-])cn2)cc1,0,0,0,12*,2
O=C(O)C1C=CCC(C(=O)O)C1 (configuration not stated),2.4*,0,0,0,0
CC1Sc2ccc(C(=O)Nc3ccccc3OC(F)F)cc2NC1=O (configuration not stated),-1,4.3*,0,6,1
Cc1ccn(C(C)CC(=O)N2CCc3ccccc32)n1 (configuration not stated),0,1,6.2*,3,0
CC(C)c1ccc(NC(=O)c2cc(S(=O)(=O)N3CCCCC3)c[nH]2)cc1,-1,0,1,0,0
CCn1ccnc1CNC(=O)c1ccc2oc(C(C)C)nc2c1,-2,0,-1,0,1
SMILES,ssDAF-12 act,DAX1 inh-1,hcDAF12 agonist,hgDAF12 agonist,DAX1 inh-2
O=C1CC(c2ccc3ccccc3c2)N=C2N(Cc3ccc4c(c3)OCO4)C/C(=C/c3ccccc3)N12 (configuration not stated),-2,.,1,0,.
Cc1cc(C)nc(NS(=O)(=O)c2ccc(NC(=O)CSc3ncn[nH]3)cc2)n1,-1,0,-1,-2,5.8*
Cc1ccc(S(=O)(=O)CCC(=O)OCC(=O)N2CCc3ccccc32)cc1,-1,0,0,0,-1
CCOC(=O)c1[nH]c2ccccc2c1NC(=O)CC,0,1,6.1*,5,0
O=C(Nc1cc(Cl)ccc1Cl)c1ccc(-c2ccccc2)cc1,0,1,2,0,-1
CC(C)(C)c1cc(NCCCn2ccnc2)n2ncc(-c3ccc(Cl)cc3)c2n1,-1,0,1,10*,1
O=C(COC(=O)Cc1cccc(F)c1)NC(=O)NC1CCCCC1,-1,-1,1,0,0
CC(C)(C)c1ccc(-c2cc(NC(=O)Cc3c[nH]c4ccccc34)ccc2Nc2cccnc2)cc1,1.7*,0,3,2,.
Cc1ccccc1OCCCC(=O)NCc1ccco1,-1,-1,-2,1,4.4*
Cc1cccc(CCNC(=O)c2cc3ccccn3n2)c1,-1,1,-2,6,.
CN1CCN(CCCNC(=O)c2cc3c(-c4ccc(Cl)cc4)nn(C)c3s2)CC1,0,2,5.6*,0,3
CC(C)CNC(=O)c1cc(-c2ccco2)on1,-1,1,2,7,0
O=C(c1cc([N+](=O)[O-])[nH]n1)N1CCSCC1,-2,2,0,1,5.4*
O=C(COc1ncnc2cc(Cl)ccc12)c1ccc2c(c1)OCCO2,0,1,2,2,4.8*
CC(C)OC(=O)NCN1C(=O)C2C3C=CC(C3)C2C1=O (configuration not stated),0,0,-1,11*,1
COC(=O)c1c(-c2ccccc2)csc1NC1=NS(=O)(=O)c2ccccc21,0,3.8*,2,10,2
CN(C(=O)CSc1nnc(-c2cccs2)n1N)c1ccccc1,-1,0,0,-1,0
CCOC(=O)c1csc(NC(=O)C2CCCN(S(=O)(=O)c3ccccc3[N+](=O)[O-])C2)n1 (configuration not stated),-2,-2,-3,-4,.
CCc1nnc(NC(=S)Nc2ccccc2)s1,0,2,4,12*,0
COC(=O)C[C@H]1CC[C@H]2[C@H](COc3ccc(NS(=O)(=O)c4cccc(OC)c4)cc3C(=O)N2C)O1,0,-2,-2,3,.
CCOC(=O)Cn1cc(CN2CCS(=O)(=O)N(Cc3ccccc3)C(C(=O)OC)C2)nn1 (configuration not stated),1,-1,1,0,.
COC(=O)[C@]12C[C@H](CC(=O)N3CCN(C(=O)c4ccco4)CC3)C(=O)N(Cc3cccc4ccccc34)C1=C[C@H](C1CCCC1)O[C@@H]2C,-1,-1,-1,-4,.
CC(=O)Nc1ccc(NC(=O)CSc2nnnn2-c2ccc(F)cc2)cc1,-1,-1,-1,5,-1
